The list is not random: actives were taken first. Their share in the collection is about 9.4%.
FLuc modulator: inhibits or activates purified firefly luciferase, miR-21 counter-screen | P08659 | purified FLuc, Km substrates, luminescence inhibition | Potency, µM (doses to about 57.5 µM), without a hit: at the top dose activity change, negative = inhibition, usual class: inhibitors | actives 6.9% (n = 360,000) | AID 588342;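 further: plate controls were vehicle for no effect and reference inhibitor for full effect; nearly all actives have a fitted effect of over 55% in size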
Target sequence (P08659 whole entry, looked up): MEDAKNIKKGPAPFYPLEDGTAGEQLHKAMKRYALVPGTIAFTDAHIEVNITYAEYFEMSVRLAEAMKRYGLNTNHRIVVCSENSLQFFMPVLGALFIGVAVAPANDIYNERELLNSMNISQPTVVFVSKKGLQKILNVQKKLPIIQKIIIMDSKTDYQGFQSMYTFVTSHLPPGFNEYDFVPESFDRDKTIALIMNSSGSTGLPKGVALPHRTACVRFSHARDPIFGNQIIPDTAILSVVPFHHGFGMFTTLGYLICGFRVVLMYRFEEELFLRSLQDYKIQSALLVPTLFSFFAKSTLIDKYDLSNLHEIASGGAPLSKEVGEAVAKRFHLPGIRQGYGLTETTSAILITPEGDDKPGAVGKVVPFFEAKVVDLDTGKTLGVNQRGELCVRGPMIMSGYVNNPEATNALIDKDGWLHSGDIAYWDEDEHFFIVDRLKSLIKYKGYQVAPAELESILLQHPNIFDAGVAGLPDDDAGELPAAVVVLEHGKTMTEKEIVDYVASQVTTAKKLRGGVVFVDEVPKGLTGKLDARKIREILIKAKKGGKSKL
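Purified P. pyralis luciferase (10nM final) with 10uM D-luciferin and 10uM ATP (Km levels) in 50mM Tris acetate pH 7.5, 10mM Mg acetate, 0.01% Tween-20, 0.05% BSA; qHTS 6-point titration, ~60 µM downward; luminescence read.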
NPC1 prom act: activators of NPC1 promoter | Potency, µM (top dose mostly 9.22 µM), inactives show at the highest dose activation, actives largely listed as activators | Huh7 NPC1 promoter luciferase reporter, 24 h | actives 2.4% (n = 320,000) | AID 485313; further: % of control where 0% means no effect; nearly all actives have a fitted effect of over 60% in size
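Luminescence read-out of NPC1 promoter-driven luciferase in stably transfected Huh7 cells; compounds delivered in DMSO and left 24 h at 37C, 5% CO2, qHTS titration format.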
Rab9 promoter act: activators of Rab9 promoter; Huh7 Rab9 promoter-luciferase reporter, luminescence, 24 h; Potency, µM (titrated, usually from 9.22 µM), without a hit: top-dose activation, negative = inhibition, usual class: activators; actives 2.8% (n = 320,000); AID 485297; further: % of control where 0% means no effect; nearly all actives have a fitted effect of over 60% in size
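Measured in stably transfected Huh7 cells bearing a Rab9 promoter–luciferase construct: 24 h compound treatment at 37 °C, followed by luminescence detection.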
ELG1 genotoxic: inducers of genotoxicity in HEK293T ELG1-luciferase cells | HEK293T ELG1-luciferase reporter, luminescence, 16 h | actives 1.3% (n = 330,000) | AID 504466 | Potency, µM (highest dose often 46 µM), for the others: at the highest dose activity change, positive = activation, most hits filed as activators; further: % of control where 0% means no effect; nearly all actives have a fitted effect of over 60% in size
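ELG1-luciferase HEK293T cells, 2,000/well; compound pinned in; 16 hr, 37 °C, 5% CO2; ONE-Glo, 30 min RT; luminescence on CCD imager.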
ELG1 DNA repair: inhibitors of ELG1-dependent DNA repair in HEK293T cells | Potency, µM (series often up to 46.1 µM), for inactives: top-dose activity change, negative = inhibition, usual class: inhibitors | actives 2.3% (n = 330,000) | HEK293T ELG1-luciferase reporter, luminescence, 16 h; DNA damage induced by 5-fluorouridine; further: on the % scale 0 is the no-effect control and ±100 the full control effect; nearly all actives have a fitted effect of over 55% in size
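Cells (2,000 per well) received 5-fluorouridine plus test compound or DMSO and were incubated 16 hr at 37 °C, 5% CO2. Luciferase activity was read by luminescence 30 min after ONE-Glo addition; signal suppression marked inhibition of damage-induced ELG1 function.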
SMN2 splice up: SMN2 splice variant enhancement | HEK293 SMN2-luciferase splicing reporter, luminescence, 30-36 h | actives 2.8% (n = 210,000) | Potency, µM (doses to about 46.1 µM), inactives show at the highest dose activity change, positive = activation, actives largely listed as activators; further: % of control where 0% means no effect; nearly all actives have a fitted effect of over 55% in size
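qHTS luciferase splicing reporter: luminescence rises when SMN2 exon 7 is included in transfected HEK293 cells. Compound exposure lasted 30-36 h at 37C, with 4.5 mM final sodium butyrate as control, followed by a ONE-Glo read.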
* = called active by the depositor; ? = inconclusive; . = not tested or not shown; [ ] = remark or other dose. The call rests on the fitted dose curve; in most records, active means well fitted curve in the direction sought with a large enough effect; inconclusive means small, poorly fitted or top-dose-only effect, or another doubt; inactive means no such curve, though single readings can be large; an effect the other way counts as inactive or inconclusive. Potency means the concentration at half of the fitted maximal effect.

SMILES	FLuc modulator	NPC1 prom act	Rab9 promoter act	ELG1 genotoxic	ELG1 DNA repair	SMN2 splice up
Cc1csc(SCC(=O)Nc2ccc3c(c2)OCCO3)n1	21.3µM*	25.4%	?	?	?	?
CC(C)Oc1ccc(S(=O)(=O)N2CCOCC2)cc1NC(=O)C1=NN(c2ccccc2)C(=O)CC1	7.4%	-5.0%	-6.8%	-1.7%	10.3µM*	.
Clc1ccc(SCc2cc(-c3ccccc3)on2)cc1	-4.1%	1.8%	4.3%	?	?	6.1%
CCn1nc(C)c2c(-c3ccccc3)cc(=O)n(C(C)C(=O)NCc3ccccc3OC)c21 (centres undefined)	-14.6%	.	.	.	.	.
c1ccc2oc(-c3ccn[nH]3)cc2c1	8.49µM*	2.82µM*	3.16µM*	?	?	.
CC(C)C(=O)Nc1nc2cc3c(cc2s1)OCCO3	2.39µM*	0.891µM*	0.501µM*	?	?	.
COCC(C)N1C(=O)Cc2c1nc(N)c1c(N)nc(N3CCN(c4ccccc4F)CC3)c(C#N)c21 (centres undefined)	-1.6%	-1.3%	-1.6%	-11.9%	20.6µM*	.
Cc1nn2c(nc1=O)SCC(c1ccccc1)=N2	3.0%	2.24µM*	3.55µM*	?	?	?
CCCCOC(=O)CSc1nnc(-c2ccc(C)cc2)o1	?	.	.	.	.	4.4%
COc1ccccc1CCNC(=O)C(C)Sc1nc(-c2ccccc2)cc(C(F)(F)F)n1 (centres undefined)	0.0%	.	.	.	.	1.6%
COc1ccc(C2=CC(c3ccc(F)cc3)n3nnnc3N2)cc1 (centres undefined)	2.6%	20.6%	?	?	3.7%	0.1%
CSCC[C@@H](C(=O)O)N(C)C	.	.	.	.	.	-7.3%[9.22 µM]
COC(=O)c1ccccc1NC(=O)c1noc2c1CSc1ccccc1-2	-12.5%	.	.	.	.	.
Cc1ccc(-n2c(=O)c3c(c4cc(C)ccc4n3C)n(CC(=O)N3CCCC3)c2=O)cc1	-6.1%	.	.	.	.	.
CNC(=O)c1cc2ccccc2o1	-3.5%	0.5%	-3.7%	6.6%	?	22.0%
COc1ccc(NC(=O)NCCCCc2ccccc2)c(OC)c1	-0.7%	-2.5%	-0.9%	-6.6%	-13.3%	.
Cc1ccccc1C(=O)N/N=C/c1cccc2ccccc12	5.36µM*	15.2%	-3.6%[1.84 µM]	15.7%	?	.
COc1cc(SC)ccc1C(=O)Nc1cc(C)c(OCC(=O)N2CCOCC2)c(C)c1	6.01µM*	26.7%	24.8%	-4.7%	14.6µM*	.
Cn1c(C(=O)NCc2cccc(Cl)c2)cc2oc3ccccc3c21	-0.8%	.	.	.	.	?
CCS(=O)(=O)N1CCc2cc(C(=O)Nc3cc(C(F)(F)F)ccc3Cl)ccc21	-12.9%	.	.	.	.	.
CC(=O)Nc1ccc(S(=O)(=O)NCCc2csc3nc(-c4ccc(Cl)cc4)nn23)cc1	-12.8%	.	.	.	.	.
O=C(c1noc2c1CCCC2)N1CCC(CO)(Cc2ccccc2Cl)CC1	0.5%	-8.9%	-0.5%	-9.2%	20.6µM*	.
O=C(c1ccc2c3n(nc2c1)-c1ccccc1CO3)N1CCCCC1	3.38µM*	0.794µM*	0.891µM*	?	?	.
COc1cccc(-c2nc(SCC(=O)NC3CCCC3)c(-c3ccccc3)[nH]2)c1	?	.	.	.	.	-3.9%
CCc1cccc(NC(=O)c2nc(-c3ccncc3)no2)c1	-6.4%	.	.	.	.	.
SMILES	FLuc modulator	NPC1 prom act	Rab9 promoter act	ELG1 genotoxic	ELG1 DNA repair	SMN2 splice up
Cc1cc(C)c2nc(N3CCC(C(=O)NCCCN4CC(C)CC(C)C4)CC3)sc2c1 (centres undefined)	?	4.4%	26.1%	15.0%	?	-33.7%
CCC(C(=O)OC)n1cnc2c(nnn2-c2ccc(F)cc2)c1=O (centres undefined)	-1.9%	0.1%	2.2%	4.5%	7.2%	.
COc1cc(/C=N/NC(=O)c2cccc(NC(=O)c3ccccc3C)c2)ccc1O	19µM*	11.6%	-1.0%	-9.9%	-20.3%	.
COc1ccc(C(=O)N/N=C/C(=O)c2ccccc2)cc1	1.51µM*	2.51µM*	?	10.3µM*	?	.
Cc1nc2ccc(S(=O)(=O)NCC(=O)N3CCN(c4ccccc4)CC3)cc2s1	3.6%	-2.0%	-0.2%	-12.0%	23.1µM*	-25.5%
O=C(c1cccc(F)c1)N1CCC2(CC1)CN(c1ncccn1)C2	.	.	.	.	.	0.7%
CCOc1cc(C(=O)Nc2ccc3c4c(cccc24)C(=O)N3CC)cc(OCC)c1OCC	0.4%	0.1%	-4.8%	1.0%	20.6µM*	5.1%
CCOC(=O)c1sc(NC(=O)Nc2ccc(Cl)cc2)cc1C	6.75µM*	20.0%	1.3%	?	14.2%	-22.0%
O=C(COc1ccc(Cl)cc1)Nc1ncc([N+](=O)[O-])s1	4.26µM*	0.562µM*	?	?	?	?
COc1ccc2ccccc2c1/C=N/Nc1ccc(Cl)c(C(=O)O)c1	?	?	?	11.5%	17.0%	.
Cc1ccc2nc(-c3ccccc3)cc(C(=O)NCC3CCCO3)c2c1 (centres undefined)	5.36µM*	-1.5%	1.4%	-7.7%	-2.3%	.
COc1ccc2c(c1)-c1ccccc1S(=O)(=O)N2C	-0.7%	-1.1%	-3.1%	-2.0%	-0.5%	-7.8%
Cn1cccc1-c1cc(C(=O)N/N=C/c2ccc(Cl)cc2)[nH]n1	?	2.8%	-2.6%	-2.5%	-10.0%	.
Oc1oc(-c2ccccc2)nc1C=Nc1ccccc1	10.7µM*	21.5%	21.0%	15.6%	?	25.8%
CCOc1ccccc1CNC(=O)CCn1cccn1	-3.6%	.	.	.	.	.
O=C(Nc1ccc2[nH]ncc2c1)c1ccc(F)cc1	8.49µM*	2.82µM*	2.24µM*	?	?	.
COc1ccccc1C(=O)Nc1ccc(-c2nc3ccccc3s2)c(C)c1	3.79µM*	.	.	.	.	.
CCN1C(=O)C(C)S/C1=N\S(=O)(=O)c1ccc(Cl)s1 (centres undefined)	-0.8%	-0.4%	4.4%	1.2%	-3.1%	-8.8%
O=C(Nc1ccc(F)cc1C(F)(F)F)C1CCN(c2ncccn2)CC1	-1.3%	.	.	.	.	-4.5%
Cc1cc(NCCCn2ccnc2)n2ncc(-c3ccc(Cl)cc3)c2n1	0.953µM*	0.447µM*	0.562µM*	?	?	4.5%
COc1ccccc1-c1cc(C(=O)NCc2ccccc2)no1	23.9µM*	-0.4%	-1.4%	-2.1%	2.4%	-8.8%
CCOC(=O)c1sc(NC(=S)NC(=O)C2CCCC2)cc1C	-9.9%	16.5%	9.8%	-0.5%	23.8%	.
CCCOc1ccc(/C=N/Nc2ccc(C(=O)O)cc2)c(OCCC)c1	5.36µM*	8.4%	?	?	?	-8.2%
COc1ccc(C(=O)NCC2(N3CCN(C)CC3)CCCCC2)cc1	2.8%	.	.	.	.	.

Source: PubChem BioAssay
